The campaign covered roughly 5,500 compounds. About 2,000 (36%) were called active. Roughly 18% stayed inconclusive and do not appear here. Cut-off read from the data, not from the text of the source: active = normalized growth mostly below about 0.91 (no sharp cut-off); inconclusive = no clear call, values can overlap the other calls; inactive = mostly above about 0.92. The list shows a part of the results.
Assay: chemical genetic growth profiling, strain panel (AID 1159580);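 note: tested at 20 µM; growth read once vehicle control cultures reached saturation at 30 °C; 1 = growth at the plate median or of vehicle wells; lower values mean less growth of the strain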
Conditions: growth OD

Measured: normalized growth

NCc1ccc(S(N)(=O)=O)cc1
inactive: S. cerevisiae deletion strains, locus YKL009W, strain mrt4, hits give low values 0.974 | S. cerevisiae deletion strains, locus YKL068W, hits give low values 0.987 | S. cerevisiae deletion strains, locus YKL085W, strain MDH1 (second series), hits give low values 0.982 | S. cerevisiae deletion strains, locus YKL085W, strain MDH1, hits give low values 0.982 | S. cerevisiae deletion strains, locus YKL160W, strain elf1, hits give low values 1.06 | S. cerevisiae deletion strains, locus YKL190W, strain CNB1, hits give low values 1.01 | S. cerevisiae deletion strains, locus YKR001C, strain vps1, hits give low values 1.02 | S. cerevisiae deletion strains, locus YKR026C, strain gcn3, hits give low values 1.01 | S. cerevisiae deletion strains, locus YKR091W, strain srl3, hits give low values 1 | S. cerevisiae deletion strains, locus YLL001W, strain dnm1, hits give low values 1.05 | S. cerevisiae deletion strains, locus YLL026W, hits give low values 1 | S. cerevisiae deletion strains, locus YLL041C, strain sdh2, hits give low values 0.996 | S. cerevisiae deletion strains, locus YLR027C, strain aat2, hits give low values 1.01 | S. cerevisiae deletion strains, locus YLR039C, strain RIC1, hits give low values 0.986 | S. cerevisiae deletion strains, locus YLR058C, strain SHM2, hits give low values 0.984 | S. cerevisiae deletion strains, locus YLR102C, strain apc9, hits give low values 0.988 | S. cerevisiae deletion strains, locus YLR113W, strain HOG1, hits give low values 1.01 | S. cerevisiae deletion strains, locus YLR221C, strain rsa3, hits give low values 1.05 | S. cerevisiae deletion strains, locus YLR258W, strain gsy2, hits give low values 1.01 | S. cerevisiae deletion strains, locus YLR262C, strain YPT6 (second series), hits give low values 1.04 | S. cerevisiae deletion strains, locus YLR262C, strain YPT6, hits give low values 1.02 | S. cerevisiae deletion strains, locus YLR268W, strain sec22, hits give low values 0.988 | S. cerevisiae deletion strains, locus YLR320W, strain mms22, hits give low values 1.06 | S. cerevisiae deletion strains, locus YLR330W, strain CHS5, hits give low values 0.989 | S. cerevisiae deletion strains, locus YLR342W, strain FKS1 (second series), hits give low values 1 | S. cerevisiae deletion strains, locus YLR342W, strain FKS1, hits give low values 1.01 | S. cerevisiae deletion strains, locus YLR357W, strain rsc2, hits give low values 1.01 | S. cerevisiae deletion strains, locus YLR370C, strain arc18, hits give low values 1.01 | S. cerevisiae deletion strains, locus YLR371W, strain rom2, hits give low values 0.985 | S. cerevisiae deletion strains, locus YLR384C, strain iki3, hits give low values 1.01 | S. cerevisiae deletion strains, locus YLR418C, strain cdc73, hits give low values 0.954 | S. cerevisiae deletion strains, locus YML016C, strain PPZ1, hits give low values 0.995 | S. cerevisiae deletion strains, locus YML032C, strain rad52, hits give low values 0.99 | S. cerevisiae deletion strains, locus YML120C, strain ndi1, hits give low values 1.04 | S. cerevisiae deletion strains, locus YML124C, strain tub3, hits give low values 0.99 | S. cerevisiae deletion strains, locus YMR058W, strain fet3, hits give low values 1.02 | S. cerevisiae deletion strains, locus YMR078C, strain ctf18, hits give low values 0.978 | S. cerevisiae deletion strains, locus YMR125W, strain sto1, hits give low values 1.04 | S. cerevisiae deletion strains, locus YMR129W, hits give low values 1 | S. cerevisiae deletion strains, locus YMR205C, strain PFK2, hits give low values 1.05 | S. cerevisiae deletion strains, locus YMR223W, strain ubp8, hits give low values 0.962 | S. cerevisiae deletion strains, locus YMR231W, strain pep5, hits give low values 0.993 | S. cerevisiae deletion strains, locus YMR263W, strain SAP30, hits give low values 0.999 | S. cerevisiae deletion strains, locus YMR307W, strain GAS1, hits give low values 1.01 | S. cerevisiae deletion strains, locus YNL067W, strain RPL9B, hits give low values 1 | S. cerevisiae deletion strains, locus YNL071W, strain lat1, hits give low values 1.01 | S. cerevisiae deletion strains, locus YNL153C, strain GIM3, hits give low values 1.01 | S. cerevisiae deletion strains, locus YNL183C, strain NPR1, hits give low values 0.956 | S. cerevisiae deletion strains, locus YNL209W, strain ssb2, hits give low values 1 | S. cerevisiae deletion strains, locus YNL233W, strain BNI4, hits give low values 0.99 | S. cerevisiae deletion strains, locus YNL248C, strain rpa49, hits give low values 1.04 | S. cerevisiae deletion strains, locus YNL250W, strain rad50, hits give low values 0.967 | S. cerevisiae deletion strains, locus YNL271C, strain bni1, hits give low values 0.985 | S. cerevisiae deletion strains, locus YNL298W, strain CLA4, hits give low values 0.991 | S. cerevisiae deletion strains, locus YNL307C, strain MCK1, hits give low values 0.992 | S. cerevisiae deletion strains, locus YNL322C, strain KRE1 (second series), hits give low values 1.02 | S. cerevisiae deletion strains, locus YNL322C, strain KRE1, hits give low values 0.999 | S. cerevisiae deletion strains, locus YNR049C, strain mso1, hits give low values 0.999 | S. cerevisiae deletion strains, locus YNR052C, strain pop2, hits give low values 0.987 | S. cerevisiae deletion strains, locus YOL006C, strain TOP1, hits give low values 0.97 | S. cerevisiae deletion strains, locus YOL012C, strain htz1 1.28 | S. cerevisiae deletion strains, locus YOL147C, strain pex11, hits give low values 0.985 | S. cerevisiae deletion strains, locus YOR001W, strain rrp6, hits give low values 0.972 | S. cerevisiae deletion strains, locus YOR061W, strain CKA2, hits give low values 0.993 | S. cerevisiae deletion strains, locus YOR069W, strain VPS5, hits give low values 0.99 | S. cerevisiae deletion strains, locus YOR070C, strain gyp1, hits give low values 1.01 | S. cerevisiae deletion strains, locus YOR080W, strain dia2, hits give low values 0.996 | S. cerevisiae deletion strains, locus YOR083W, strain WHI5, hits give low values 1.06 | S. cerevisiae deletion strains, locus YOR106W, strain vam3, hits give low values 1.06 | S. cerevisiae deletion strains, locus YOR136W, strain idh2, hits give low values 0.992 | S. cerevisiae deletion strains, locus YOR144C, strain elg1, hits give low values 0.987 | S. cerevisiae deletion strains, locus YOR184W, strain ser1, hits give low values 1 | S. cerevisiae deletion strains, locus YOR231W, strain MKK1, hits give low values 1.01 | S. cerevisiae deletion strains, locus YOR265W, strain rbl2, hits give low values 1.02 | S. cerevisiae deletion strains, locus YOR270C, strain vph1, hits give low values 1.06 | S. cerevisiae deletion strains, locus YOR290C, strain snf2, hits give low values 1.02 | S. cerevisiae deletion strains, locus YOR316C, strain cot1, hits give low values 0.993 | S. cerevisiae deletion strains, locus YPL051W, strain arl3, hits give low values 1.03 | S. cerevisiae deletion strains, locus YPL055C, strain LGE1, hits give low values 1.01 | S. cerevisiae deletion strains, locus YPL078C, strain atp4, hits give low values 1.06 | S. cerevisiae deletion strains, locus YPL106C, strain sse1, hits give low values 1.03 | S. cerevisiae deletion strains, locus YPL240C, strain hsp82, hits give low values 1.01 | S. cerevisiae deletion strains, locus YPL241C, strain CIN2, hits give low values 0.998 | S. cerevisiae deletion strains, locus YPL256C, strain CLN2, hits give low values 1.01 | S. cerevisiae deletion strains, locus YPR119W, strain clb2, hits give low values 0.993 | S. cerevisiae deletion strains, locus YPR141C, strain kar3, hits give low values 0.976 | S. cerevisiae deletion strains, locus YPR163C, strain tif3, hits give low values 0.995 | S. cerevisiae deletion strains, locus YPR167C, strain met16, hits give low values 0.99 | S. cerevisiae deletion strains, strain wtn01, hits give low values 0.987 | S. cerevisiae strains, strain wild type, hits give low values 1.01
